Screening results as filed in PubChem.
In the library only some 1.1% were active in any assay of this set; here they are far more common.
ugtP null kill = growth inhibition of ugtP-null S. aureus, primary screen, RN4220 ugtP deletion, OD600; 16 h; growth inhibition, % (test concentration not listed); actives 0.54% (n = 330,000); AID 1259309, 2017; in the data active means growth inhibition above about 68%
SSB-PriA inh = inhibitors of Klebsiella pneumoniae PriA binding to SSB C-terminal tail, primary screen, biochemical, AlphaScreen. PriA–SSB C-terminal tail interaction (Klebsiella pneumoniae). AlphaScreen SSBct-PriA binding, biotinylated peptide. inhibition, % at 33 µM. actives 0.6% (n = 430,000). AID 1272365, 2023; in the data active means inhibition mostly above about 37%, no sharp cut-off; inactive means mostly below about 20%
RN4220 kill = growth inhibition of S. aureus RN4220, primary screen, OD600; 16 h; inhibition, % (no concentration beside the values); actives 0.33% (n = 330,000); in the data active means inhibition above about 85%
Mtb hypoxia rep = PubChem AID 1159583; actives 0.1% (n = 300,000); fluorescence inhibition, % (no concentration beside the values); M. tuberculosis hypoxia-regulated fluorescent reporter, fluorescence; in the data active means fluorescence inhibition mostly above about 23%, no sharp cut-off; inactive means mostly below about 17%
Numbers stand for hits; n = inactive; x = not tested or not shown; + = active, no number; ! = repeats disagree.

SMILES	ugtP null kill	SSB-PriA inh	RN4220 kill	Mtb hypoxia rep
O=C(C1CCN(Cc2nc3ccccc3[nH]2)CC1)N1CCN(c2cccc(Cl)c2Cl)CC1	x	n	x	x
COc1cccc(/C=N/NC(=O)CSc2cccc3cccnc23)c1	x	+	x	x
O=C1NC(c2cccs2)C(C(=O)c2ccc(Cl)cc2)C(O)(C(F)(F)F)N1 (configuration not stated)	x	n	x	x
Nc1c(Cl)cc(C2=NCCn3c2c2ccc([N+](=O)[O-])cc2[n+]3[O-])cc1Cl	n	n	n	45
NC(=NN=Cc1ccc2c(c1)OCO2)NN=Cc1ccc2c(c1)OCO2	x	n	x	x
O=C(NCc1ccc2c(c1)OCO2)c1cc(C2CC2)n([C@H]2CCS(=O)(=O)C2)n1	x	n	x	x
CN1CCN(c2ccc(NC(=S)NC(=O)/C=C/c3ccco3)cc2)CC1	89.1	n	n	n
Cc1ccc(Cn2ccc(=O)c(OCc3ccccc3)c2C)cc1	n	n	n	x
O=C(CCC1CCCC1)c1c(O)c2ccccc2oc1=O	100	n	100	n
Cc1ccc(S(=O)(=O)Nc2ccccc2C(=O)Nc2nc3c(C)ccc(C)c3s2)cc1	x	n	x	x
O=C(COc1ccc2ccccc2c1)N[C@@H](C(=O)O)c1ccc(O)cc1	n	40	n	n
CCOC(=O)c1csc(NC(=O)CSc2ccccc2)n1	x	n	x	x
COc1cc(OC)cc(-c2cc(N)n(S(=O)(=O)c3cccc4nsnc34)n2)c1	n	39	n	n
COc1ccc(Cn2ccc(=O)c(Cc3c(Cl)cccc3Cl)c2C)cc1	98	n	98	n
O=C(CSc1ccccc1)N(CCCN1CCOCC1)c1nc2ccccc2s1	x	n	x	x
O=C(O)c1cccn2ccnc12	x	48.0	x	x
Cc1ccc(N2CCCS2(=O)=O)cc1NS(=O)(=O)c1ccc(Br)s1	x	n	x	x
CCc1nnc(NS(=O)(=O)c2ccc(NC(=S)NC(=O)c3cccnc3)cc2)s1	n	n	n	n
O=C(Nc1nc(CN2CCc3ccccc3C2)cs1)c1cc(=O)c2ccccc2o1	x	n	x	x
O=[N+]([O-])c1ccc(Cl)cc1Sc1nc2ccccc2o1	n	48.8	n	n
CC(=O)N(C)c1ccc(NC(=S)NC(=O)/C=C/c2ccco2)cc1	n	n	n	n
CCN1CCN(c2cc(N3CCN(C(=O)c4ccco4)CC3)c3c4c(onc24)-c2ccccc2C3=O)CC1	x	76	x	x
COc1ccc(C(CC(=O)c2ccco2)Sc2cccc3cccnc23)cc1OC (configuration not stated)	x	81	x	x
Cc1ccc(NCc2ccc(O)c3ncccc23)cc1C	n	40.9	n	n
COc1ccc(C(=O)c2ccc(Cl)cc2)c2ccccc12	95.5	n	n	x
SMILES	ugtP null kill	SSB-PriA inh	RN4220 kill	Mtb hypoxia rep
O=C1C2=C(Nc3ccccc3SC2c2ccco2)c2ccccc21 (configuration not stated)	n	48.0	n	n
CC(=O)OCCNc1cc(N2CCN(C)CC2)c2noc3c2c1C(=O)c1ccccc1-3	n	n	n	54
CCN(CCNC(=O)C1CCN(Cc2nc(-c3ccc(Cl)cc3)oc2C)CC1)c1ccccc1	n	46	n	n
CC(C)CC(=O)NC(=S)Nc1ccc(S(=O)(=O)Nc2nccs2)cc1	92	n	n	n
CCOC(=O)c1ccccc1NC(=O)CSc1n[nH]c(=O)c2cc(-c3ccc(F)cc3)nn12	x	n	x	x
CCOC(=O)Cn1c(=NC(=O)c2cc(C)no2)sc2cc(Cl)ccc21	x	n	x	x
CCCCCNC(=O)c1cn(CC)c2cc(N3CCN(C)CC3)c(F)cc2c1=O	n	n	n	n
O=C(NNc1ccc(C(F)(F)F)cc1[N+](=O)[O-])c1ccc(NS(=O)(=O)c2ccc(F)cc2)cc1	n	60.1	n	n
CC(NC(=O)c1csc(Nc2ccc(S(C)(=O)=O)cc2)n1)c1ccccc1 (configuration not stated)	x	n	x	x
N/C(=N\N=Cc1ccc(Br)cc1)NN=Cc1ccc(Br)cc1	100	x	101	n
COc1ccc2[nH]c3c(C)c4ccncc4c(C)c3c2c1	96	n	98	x
Cc1nc2ccc(N=Nc3c(C)[nH]n(-c4ccccc4)c3=O)cc2s1	x	n	x	x
COc1ccc(C2=Nn3c(nnc3-c3ccccn3)SC2)cc1OC	n	83.1	n	n
Cc1ccc(N=Nc2cc(C)ccc2N)cc1	n	92.9	n	n
CC(C)CC(=O)NC(=S)Nc1ccc(S(=O)(=O)N2CCN(C)CC2)cc1	86	n	n	n
COC(=O)c1ccc(NC(=O)C2CCN(CC(=O)Nc3ccc(F)cc3)CC2)cc1	x	n	x	x
Cc1nc(Nc2ccc(Cl)c(Cl)c2)sc1C(=O)Nc1ccccc1	99	n	93	n
CC(C)Cc1cc(C(=O)NCc2ccco2)no1	n	96	n	x
CCOC(=O)N1CCN(C(=O)Cn2nc(-c3cccnc3)n(C3CC3)c2=O)CC1	x	n	x	x
CCOc1ccc(-c2ccc(=O)n(CCCC(=O)N3CCCc4ccccc43)n2)cc1	x	n	x	x
O=C(NCCn1ccn2nccc12)c1cc(=O)c2ccccc2o1	x	n	x	x
NS(=O)(=O)c1ccc(NC(=O)Cn2cnc(-c3ccccc3)cc2=O)cc1	x	n	x	x
